# “And” between values parts separate entries of the source, which are not always exact repeats. Equal entries are not always repeated. Inconclusive results are not listed. Entries that show only a call come without a potency. Some structures have more than one record in an assay (separate samples or runs), and their calls can disagree. The source made the active and inactive calls. Unless noted, calls follow the shape of the dose curve; as a rule, active = well fitted curve in the direction sought with a large enough effect in the repeat runs; inconclusive = weak or mixed curves; inactive = no such curve, though single readings can be large; an effect the other way counts as inactive or inconclusive.
# Tests used:
# [1] = molecular target: Progesterone receptor (Homo sapiens) (UniProt P06401); experiment: qHTS assay to identify small molecule agonists of the progesterone receptor (PR) signaling pathway (AID 1346784; calls by dose curve; also: nearly all actives have a fitted effect of over 30% in size; also: potency is read from the fitted curve at half-maximal effect)
# Progesterone receptor (Homo sapiens), sequence (P06401 whole entry, looked up): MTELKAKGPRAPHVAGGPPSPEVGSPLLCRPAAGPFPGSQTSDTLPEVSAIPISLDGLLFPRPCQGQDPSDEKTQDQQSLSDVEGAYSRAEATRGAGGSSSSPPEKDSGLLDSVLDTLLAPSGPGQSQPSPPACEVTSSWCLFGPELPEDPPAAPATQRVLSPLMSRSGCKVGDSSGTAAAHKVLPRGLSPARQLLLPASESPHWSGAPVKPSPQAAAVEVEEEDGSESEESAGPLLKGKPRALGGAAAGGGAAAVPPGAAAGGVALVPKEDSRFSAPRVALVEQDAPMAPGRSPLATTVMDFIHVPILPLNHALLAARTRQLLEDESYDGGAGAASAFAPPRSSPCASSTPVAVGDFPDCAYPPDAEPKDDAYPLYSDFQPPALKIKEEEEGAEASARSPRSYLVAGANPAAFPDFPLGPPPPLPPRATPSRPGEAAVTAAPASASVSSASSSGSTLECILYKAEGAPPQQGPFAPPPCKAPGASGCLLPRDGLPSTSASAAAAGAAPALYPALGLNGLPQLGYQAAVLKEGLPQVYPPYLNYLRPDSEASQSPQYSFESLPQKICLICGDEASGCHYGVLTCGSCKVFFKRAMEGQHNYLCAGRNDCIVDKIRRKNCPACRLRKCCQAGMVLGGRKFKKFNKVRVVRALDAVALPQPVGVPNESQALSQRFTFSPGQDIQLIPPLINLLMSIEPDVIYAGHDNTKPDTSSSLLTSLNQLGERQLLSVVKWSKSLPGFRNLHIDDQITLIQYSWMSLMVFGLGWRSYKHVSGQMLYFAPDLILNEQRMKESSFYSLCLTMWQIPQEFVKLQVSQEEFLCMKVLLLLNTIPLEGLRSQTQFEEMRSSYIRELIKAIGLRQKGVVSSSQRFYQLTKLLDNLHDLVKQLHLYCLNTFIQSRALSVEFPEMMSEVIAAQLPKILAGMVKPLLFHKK
# Method in brief: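 HEK 293T PR-UAS-bla reporter cells, 2% charcoal-stripped FBS; 6 hr settle at 37C/5% CO2, compound (DMSO) 16 hr, LiveBLAzer B/G FRET substrate 2 hr RT, fluorescence intensity read.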
# [2] = molecular target: Progesterone receptor (Homo sapiens) (UniProt P06401); experiment: qHTS assay to identify small molecule antagonists of the progesterone receptor (PR) signaling pathway (AID 1346795; active = well fitted inhibition curve with a large enough effect in the signal ratio in the repeat runs, not every such curve was filed as active; the % refers to the signal ratio; also: potency is read from the fitted curve at half-maximal effect)
# Method in brief: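 Beta-lactamase reporter, HEK293T PR-UAS-bla line; 2% charcoal-stripped FBS; 6 hr pre-incubation, 37C/5% CO2. Compound + R5020 1 nM final, 16 hr. LiveBLAzer B/G FRET substrate, 2 hr RT; fluorescence intensity read.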
# [3] = qHTS assay to identify small molecule antagonists of the progesterone receptor (PR) signaling pathway - cell viability counter screen (AID 1346798); also: nearly all actives have a fitted effect of over 50% in size; also: potency is read from the fitted curve at half-maximal effect
# Method in brief: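 Luminescence readout (CellTiter-Glo, 30 min, RT) of viability in PR-UAS-bla HEK293T cells exposed to compound and R5020 agonist for 16 hr at 37C, 5% CO2; run in the same wells as the beta-lactamase reporter read.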
# [4] = qHTS assay to identify small molecule agonists of the progesterone receptor (PR) signaling pathway - cell viability counter screen (AID 1346799; calls by dose curve; also: nearly all actives have a fitted effect of over 45% in size; also: potency is read from the fitted curve at half-maximal effect)
# Method in brief: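 HEK293T PR-UAS-bla, 3,000 cells/well, 2% charcoal-stripped FBS; 6 h settle, compound 16 h at 37C/5% CO2; LiveBLAzer 2 h RT, then CellTiter-Glo 30 min RT, luminescence read.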
# [5] = qHTS assay to identify small molecule agonists of the TGF-beta/Smad signaling pathway - cell viability counter screen (AID 1346829); also: nearly all actives have a fitted effect of over 45% in size; also: potency is read from the fitted curve at half-maximal effect
# Method in brief: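 After overnight seating at 37 C and 5% CO2, reporter cells got compounds for 5 hr and FRET substrate for 2 hr; cell viability then came from CellTiter-Glo luminescence.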
# [6] = qHTS assay to identify small molecule agonists of the TGF-beta/Smad signaling pathway (AID 1346859; active = well fitted activation curve with a large enough effect in the signal ratio in the repeat runs, not every such curve was filed as active; the % refers to the signal ratio; also: series mostly up to about 77 µM)
# Method in brief: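 Read-out: fluorescence at 460 and 530 nm (405 nm excitation) after a 2 hr room-temperature incubation with beta-lactamase FRET substrate. SBE-bla HEK 293T cells had been treated with test compounds for 5 hr at 37 C.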
# [7] = molecular target: Thyrotropin-releasing hormone receptor (Homo sapiens) (UniProt P34981); experiment: qHTS assay to identify small molecule antagonists of the thyrotropin-releasing hormone receptor (TRHR) signaling pathway (AID 1346877; active = well fitted inhibition curve with a large enough effect in the repeat runs, not every such curve was filed as active; also: series mostly up to about 51 µM)
# Thyrotropin-releasing hormone receptor (Homo sapiens), sequence (P34981 whole entry, looked up): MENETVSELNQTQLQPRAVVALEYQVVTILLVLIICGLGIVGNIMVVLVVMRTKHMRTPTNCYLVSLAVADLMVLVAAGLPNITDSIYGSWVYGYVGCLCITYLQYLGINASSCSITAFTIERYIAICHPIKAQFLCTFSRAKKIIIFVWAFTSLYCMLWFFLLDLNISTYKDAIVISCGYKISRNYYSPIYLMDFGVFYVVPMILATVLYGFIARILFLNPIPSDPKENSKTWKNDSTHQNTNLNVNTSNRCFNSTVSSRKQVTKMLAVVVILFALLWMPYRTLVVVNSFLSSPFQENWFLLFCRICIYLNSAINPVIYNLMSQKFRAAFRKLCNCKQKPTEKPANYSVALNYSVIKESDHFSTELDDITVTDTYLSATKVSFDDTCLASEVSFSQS
# Method in brief: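 In this cell-based calcium flux format, HEK293 cells expressing TRHR received test compound for 5 min before the agonist TRH (1 nM final). Dye loading lasted 2 h at 37 °C.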
# [8] = molecular target: Thyrotropin-releasing hormone receptor (Homo sapiens) (UniProt P34981); experiment: qHTS assay to identify small molecule agonists of the thyrotropin-releasing hormone receptor (TRHR) signaling pathway (AID 1346891; calls by dose curve; also: series mostly up to about 58 µM)
# Method in brief: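 HEK293/TRHR cells, 1500 per well, 18 h 37 °C; Ca dye 2 h 37 °C; pin-tool compound addition (agonist mode); kinetic fluorescence 3 min, 1 s reads; 15 concentrations, triplicate.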
# [9] = Human pregnane X receptor (PXR) small molecule agonists, qHTS cell viability counter screen (AID 1346977); also: nearly all actives have a fitted effect of over 50% in size; also: potency is read from the fitted curve at half-maximal effect
# Method in brief: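 Fluorescence read-out (CellTiter-Fluor) of viability in PXR-Luc HepG2 cells, multiplexed with the luciferase agonist read. Compounds in DMSO added after 5hr plating; 24hr total exposure at 37C, 5% CO2.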
# [10] = Caspase-3/7 induction in HepG2 cells by small molecules, qHTS assay (AID 1346978); also: nearly all actives have a fitted effect of over 15% in size; also: potency is read from the fitted curve at half-maximal effect
# Method in brief: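 Wild-type HepG2 cells (2,000/well) were settled 5 h at 37 C, 5% CO2, then exposed to compounds in DMSO for 17 h. Caspase-3/7 activity was read by luminescence 30 min after adding Caspase-Glo 3/7 reagent at room temperature.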
# [11] = Caspase-3/7 induction in CHO-K1 cells by small molecules, qHTS cell viability counter screen (AID 1346979); also: nearly all actives have a fitted effect of over 35% in size; also: potency is read from the fitted curve at half-maximal effect
# Method in brief: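 CHO-K1 wt, 1,500 cells/well; 5hr pre-incubation 37C/5% CO2; compound pin transfer (DMSO); 16hr exposure; CellTiter-Fluor added, 1hr, fluorescence read.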
# [12] = Caspase-3/7 induction in CHO-K1 cells by small molecules, qHTS assay (AID 1346980); also: nearly all actives have a fitted effect of over 15% in size; also: potency is read from the fitted curve at half-maximal effect
# Method in brief: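 Wild-type cells were seeded at 1,500 per well and settled 5 hr at 37 C, 5% CO2, then exposed to DMSO-dissolved compounds for 17 hr. Caspase-Glo 3/7 reagent was added, and luminescence was read after 30min at room temperature.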
# [13] = Caspase-3/7 induction in HepG2 cells by small molecules, qHTS cell viability counter screen (AID 1346981); also: nearly all actives have a fitted effect of over 30% in size; also: potency is read from the fitted curve at half-maximal effect
# Method in brief: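 Counter screen for cytotoxicity: HepG2 exposed 16 hr to compounds, then CellTiter-Fluor viability signal (fluorescence, 1 hr reagent incubation).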
# [14] = molecular target: Nuclear receptor subfamily 1 group I member 2 (Homo sapiens) (UniProt O75469); experiment: Human pregnane X receptor (PXR) small molecule agonists, qHTS assay (AID 1346982); also: nearly all actives have a fitted effect of over 35% in size; also: potency is read from the fitted curve at half-maximal effect
# Nuclear receptor subfamily 1 group I member 2 (Homo sapiens), sequence (O75469 whole entry, looked up): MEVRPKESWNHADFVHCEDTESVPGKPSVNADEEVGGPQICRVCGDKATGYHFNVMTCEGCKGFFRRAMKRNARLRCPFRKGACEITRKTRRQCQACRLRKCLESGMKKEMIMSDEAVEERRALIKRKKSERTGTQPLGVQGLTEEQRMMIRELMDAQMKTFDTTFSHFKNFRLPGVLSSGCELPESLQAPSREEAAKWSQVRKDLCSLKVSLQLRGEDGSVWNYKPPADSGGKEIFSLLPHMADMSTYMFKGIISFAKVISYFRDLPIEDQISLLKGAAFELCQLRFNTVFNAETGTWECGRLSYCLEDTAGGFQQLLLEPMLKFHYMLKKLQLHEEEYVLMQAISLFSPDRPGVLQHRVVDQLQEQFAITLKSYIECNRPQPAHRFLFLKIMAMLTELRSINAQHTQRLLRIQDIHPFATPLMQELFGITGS
# Method in brief: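 Luminescence (ONE-Glo, 30 min RT) after 24 hr compound exposure of PXR-Luc HepG2 cells; cells rested 5 hr post-plating in 5% charcoal-stripped FBS medium.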
# [15] = molecular target: Acetylcholinesterase (Homo sapiens) (UniProt P22303); experiment: Acetylcholinesterase (AChE) small molecule antagonists: colormetric cell-based qHTS assay (AID 1347395; calls by dose curve; also: nearly all actives have a fitted effect of over 30% in size; also: potency is read from the fitted curve at half-maximal effect)
# Acetylcholinesterase (Homo sapiens), sequence (P22303 whole entry, looked up): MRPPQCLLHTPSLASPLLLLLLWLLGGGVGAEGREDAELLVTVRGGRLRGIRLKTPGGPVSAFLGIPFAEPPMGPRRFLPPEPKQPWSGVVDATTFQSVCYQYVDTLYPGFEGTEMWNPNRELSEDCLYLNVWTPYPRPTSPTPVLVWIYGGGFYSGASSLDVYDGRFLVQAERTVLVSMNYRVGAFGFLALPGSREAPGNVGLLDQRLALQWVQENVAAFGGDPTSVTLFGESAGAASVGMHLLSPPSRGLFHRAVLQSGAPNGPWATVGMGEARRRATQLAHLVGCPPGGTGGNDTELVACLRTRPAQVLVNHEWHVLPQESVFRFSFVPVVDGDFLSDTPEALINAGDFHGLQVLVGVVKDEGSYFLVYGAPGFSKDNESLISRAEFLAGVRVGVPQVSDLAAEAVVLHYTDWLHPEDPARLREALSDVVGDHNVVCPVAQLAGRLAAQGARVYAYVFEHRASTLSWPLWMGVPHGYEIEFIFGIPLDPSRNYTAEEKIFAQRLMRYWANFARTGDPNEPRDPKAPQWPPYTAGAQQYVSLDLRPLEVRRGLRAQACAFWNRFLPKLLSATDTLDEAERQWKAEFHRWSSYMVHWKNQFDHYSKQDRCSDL
# Method in brief: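 SH-SY5Y cells; cpd 30 min 37 C; + DTNB/acetylthiocholine, 90 min 37 C; colorimetric thiocholine read; qHTS.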
# [16] = molecular target: Acetylcholinesterase (Homo sapiens) (UniProt P22303); experiment: Acetylcholinesterase (AChE) small molecule antagonists: enzyme-based qHTS assay (AID 1347397; calls by dose curve; also: nearly all actives have a fitted effect of over 55% in size; also: potency is read from the fitted curve at half-maximal effect); conditions: Potency: AChE enzyme activity inhibition
# Method in brief: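 Recombinant human AChE, dispensed at 50 mU/mL, was preincubated with Tox21 10K compounds or DMSO vehicle for 30 min at room temperature. DTNB plus acetylthiocholine was then added, and thiocholine was measured colorimetrically after a further 10 min.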
# [17] = molecular target: Nuclear receptor subfamily 1 group I member 2 (Rattus norvegicus) (UniProt Q9R1A7); experiment: Rat pregnane X receptor (rPXR) activation by small molecules, qHTS assay (AID 1346983); conditions: rPXR luciferase reporter cells, One-Glo luminescence, 24 h; stronger effect = higher value; also: nearly all actives have a fitted effect of over 20% in size
# Nuclear receptor subfamily 1 group I member 2 (Rattus norvegicus), sequence (Q9R1A7 whole entry, looked up): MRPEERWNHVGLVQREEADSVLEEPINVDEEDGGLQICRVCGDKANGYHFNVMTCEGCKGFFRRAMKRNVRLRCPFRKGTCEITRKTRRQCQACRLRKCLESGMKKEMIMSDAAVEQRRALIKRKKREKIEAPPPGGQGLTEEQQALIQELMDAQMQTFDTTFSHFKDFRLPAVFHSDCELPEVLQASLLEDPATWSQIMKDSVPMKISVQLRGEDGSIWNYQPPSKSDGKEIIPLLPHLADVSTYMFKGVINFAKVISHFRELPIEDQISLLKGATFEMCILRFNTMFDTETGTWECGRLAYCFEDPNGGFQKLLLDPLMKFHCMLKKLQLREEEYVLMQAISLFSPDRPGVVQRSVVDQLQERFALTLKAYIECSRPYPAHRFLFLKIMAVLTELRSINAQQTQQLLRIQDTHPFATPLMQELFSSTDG
# Method in brief: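 Cell-based rPXR luciferase reporter assay, 2,000 cells per well, rested 5hr at 37 C before compound addition in DMSO, then 24 hr at 37 C. One-Glo reagent was added and luminescence read after 30 min at room temperature.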
# [18] = molecular target: Nuclear receptor subfamily 1 group I member 2 (Homo sapiens) (UniProt O75469); experiment: CYP3A4 induction through human pregnane X receptor (PXR) by small molecules, qHTS assay (AID 1346984); also: nearly all actives have a fitted effect of over 40% in size; also: potency is read from the fitted curve at half-maximal effect
# Method in brief: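 DPX-2 reporter cells; 24h cpd, 37C; Luciferin-IPA 3uM final x3h; One-Glo 30 min RT; lumi read.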
# [19] = molecular target: Nuclear receptor subfamily 1 group I member 2 (Homo sapiens) (UniProt O75469); experiment: Human pregnane X receptor (PXR) activation by small molecules, qHTS assay (AID 1346985); also: nearly all actives have a fitted effect of over 40% in size
# Method in brief: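 DPX-2 cells (HepG2 co-transfected with a PXR response element and a CYP3A4-promoter luciferase construct) were seeded at 2,000 per well, rested 5 hr at 37C, then exposed to DMSO-dissolved compounds for 24 hr. Activation was read as luciferase luminescence.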
# [20] = qHTS assay to identify small molecule antagonists of the TGF-beta/Smad signaling pathway - cell viability counter screen (AID 1346824); also: nearly all actives have a fitted effect of over 50% in size; also: potency is read from the fitted curve at half-maximal effect
# Method in brief: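 SBE-bla HEK 293T cells were plated overnight at 37 C, then given compounds in DMSO plus TGF-beta1 (added as 0.25 ng/mL solution) for 5 hr. After the bla read, CellTiter-Glo was added to the same wells and luminescence read after 30 min at room temperature.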
Structure (SMILES),Potency [1],Potency [2],Potency [3],Potency [4],Potency [5],Potency [6],Potency [7],outcome [8],Potency [9],Potency [10],Potency [11],Potency [12],Potency [13],Potency [14],Potency [15],Potency [16],max activation [17],Potency [18],outcome [19],Potency [20]
CCCCOCC1CO1 (stereo not given),inactive,inactive,inactive,inactive,inactive,inactive,inactive,inactive,inactive,inactive,inactive,inactive,inactive,inactive,inactive,10.1 µM (active) and inactive,–,–,–,–
COP(=S)(OC)Oc1ccc(Sc2ccc(OP(=S)(OC)OC)cc2)cc1,inactive,54.5 µM (active) and inactive,inactive,inactive,inactive,inactive,inactive,inactive,inactive,inactive,inactive,inactive,inactive,24.3 µM (active) and inactive,inactive,inactive,1.76% (inactive),inactive,inactive,–
CCNc1nc(Cl)nc(NC(C)(C)C#N)n1,inactive,inactive,inactive,inactive,inactive,inactive,–,–,inactive,inactive,–,inactive,inactive,61.1 µM (active),inactive,inactive,–,–,–,inactive
CCN(CC)C(=O)C(C)Oc1cccc2ccccc12 (stereo not given),inactive,–,inactive,inactive,inactive,inactive,inactive,inactive,inactive,inactive,–,inactive,inactive,7.76 µM (active) and 864 nM (active),inactive,inactive,–,–,–,inactive
Cc1cccc(N=Nc2ccc(N(C)C)cc2)c1,inactive,–,inactive,inactive,inactive,inactive,inactive,inactive,inactive,7.83 µM (active) and 2.43 µM (active),62.2 µM (active) and 43.3 µM (active),inactive,27.8 µM (active) and 8.63 µM (active),221 nM (active) and 3.06 µM (active),inactive,inactive,–,–,–,–
CCOP(=S)(OCC)SCn1c(=O)oc2cc(Cl)ccc21,inactive,–,inactive,inactive,inactive,inactive,inactive,inactive,inactive,inactive,73.6 µM (active),inactive,inactive,32.9 µM (active) and 34.4 µM (active),–,inactive,–,–,–,inactive
CC(C)(O)C(=O)Nc1ccc([N+](=O)[O-])c(C(F)(F)F)c1,inactive,–,inactive,–,inactive,inactive,–,–,–,inactive,44.2 µM (active) and 39.8 µM (active),inactive,inactive,27.9 µM (active) and 25.1 µM (active),inactive,inactive,–,–,–,inactive
CCOP(=O)(O)OCC (tested in a mixture with another compound),inactive,inactive and 60.6 µM (active),inactive,inactive,inactive and 54.5 µM (active),inactive,–,–,inactive and 24.1 µM (active),inactive,–,inactive,inactive and 68 µM (active),inactive and 4.29 µM (active),inactive,inactive and 31.4 µM (active),–,–,–,–
c1ccc2c(c1)Nc1ccccc1S2,1.54 µM (active) and inactive,–,inactive,inactive,inactive,inactive,inactive,inactive,inactive,inactive,68.6 µM (active) and inactive,inactive,inactive,27.3 µM (active),inactive,inactive,-0.408% (inactive),0.708 µM (active),inactive,–
N#Cc1c(Cl)c(Cl)c(Cl)c(C#N)c1Cl,–,3.37 µM (active) and 3.86 µM (active),19 µM (active) and 13.7 µM (active),21.3 µM (active) and 19.3 µM (active),48 µM (active) and 54.9 µM (active),inactive,–,–,12.6 µM (active) and 13.7 µM (active),inactive,–,–,23.9 µM (active) and 54.5 µM (active),950 nM (active) and 1.93 µM (active),15.6 µM (active) and 17.8 µM (active),inactive,–,–,–,48 µM (active) and 49 µM (active)
CSc1nc(NC(C)C)nc(NC(C)C)n1,inactive,–,inactive,inactive,inactive,inactive,inactive,inactive,inactive,inactive,inactive,inactive,inactive,30.5 µM (active) and 21.7 µM (active),inactive,inactive,–,–,–,inactive
Nc1ccc([N+](=O)[O-])cc1N,inactive,–,–,inactive,inactive,inactive,inactive,inactive,22.4 µM (active) and 61.1 µM (active),inactive,–,inactive,54.4 µM (active) and 54.5 µM (active),8.63 µM (active),inactive,inactive,–,–,–,–
CCC[CH2][Sn]([Cl])([CH2]CCC)[CH2]CCC,–,–,1.73 µM (active) and 3.44 µM (active),1.73 µM (active) and 2.17 µM (active),1.55 µM (active) and 977 nM (active),–,–,–,562 nM (active) and 433 nM (active),1.73 µM (active) and 2.73 µM (active),194 nM (active) and 344 nM (active),274 nM (active) and 545 nM (active),1.94 µM (active) and 4.33 µM (active),487 nM (active) and inactive,inactive,inactive,–,–,–,1.38 µM (active) and 2.19 µM (active)

# Source: PubChem BioAssay (Tox21)
